# Laboratory results taken from PubChem BioAssay (NCI).
# The panel holds about 79,000 compounds, 15% with a hit somewhere; the sample as a whole holds those more often. Values without a mark were called inactive. Active and inactive are the calls of the source. Cut-off read from the data, not from the text of the source: active = growth inhibition above about 70%; inactive = the rest.
# Tests used:
# [1] = NCI Yeast Anticancer Drug Screen. Data for the rad52 strain (AID 147);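 note: 0% = growth of vehicle-treated control cultures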; details: S. cerevisiae rad52 mutant growth inhibition, hits give high values
# Summary of the method: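 Here a repair-compromised yeast strain receives each compound; its growth is then quantified and normalised to vehicle-only controls.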
# [2] = NCI Yeast Anticancer Drug Screen. Data for the wt1 strain (AID 149);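 note: 0% = growth of vehicle-treated wt1 cultures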; details: S. cerevisiae wt1 strain (SPY 50644) growth inhibition, hits give high values
# Summary of the method: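 Readout: yeast growth inhibition, normalised to vehicle controls, in the wt1 strain exposed to test compounds.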
# [3] = NCI Yeast Anticancer Drug Screen. Data for the rad50EPP+ strain (AID 151);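 note: 0% = growth of vehicle-treated control cultures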; details: S. cerevisiae rad50 mutant strain, hits give high values
# Summary of the method: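 Read-out is yeast growth inhibition relative to vehicle; cells used were the rad50EPP+ strain.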
# [4] = NCI Yeast Anticancer Drug Screen. Data for the mgt1 strain (AID 153); details: S. cerevisiae mgt1 mutant growth inhibition, hits give high values
# Summary of the method: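 Measured: inhibition of mgt1 yeast growth by compound, normalized to vehicle-treated cultures.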
# [5] = NCI Yeast Anticancer Drug Screen. Data for the rad50 strain (AID 155);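 note: 0% = growth of vehicle-only cultures of the same strain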; details: S. cerevisiae rad50 strain growth inhibition, hits give high values
# Summary of the method: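 Compounds were tested on a yeast strain with an engineered DNA damage repair alteration; the reported value is growth inhibition normalised to vehicle treatment.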
# [6] = NCI Yeast Anticancer Drug Screen. Data for the mec2-1 strain (AID 157); details: S. cerevisiae mec2-1 strain, hits give high values
# Summary of the method: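 Using mec2-1 yeast: add compound, measure growth, express inhibition versus vehicle-treated cultures.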
# [7] = NCI Yeast Anticancer Drug Screen. Data for the rad14 strain (AID 159);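 note: 0% = growth of vehicle-treated control cultures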; details: S. cerevisiae rad14 strain growth inhibition, hits give high values
# Summary of the method: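 Compound-treated yeast with a defined DNA-repair lesion; growth inhibition normalised to vehicle-treated cultures.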
# [8] = NCI Yeast Anticancer Drug Screen. Data for the sgs1 mgt1 strain (AID 161);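 note: 0% = growth of cultures given vehicle only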; details: S. cerevisiae sgs1 mgt1 strain, hits give high values
# Summary of the method: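 Percent growth inhibition was derived by comparing compound-exposed mutant yeast with vehicle-exposed cultures. The strain carries alterations in DNA damage repair.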
# [9] = NCI Yeast Anticancer Drug Screen. Data for the CLN2oe strain (AID 163);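 note: 0% = growth of vehicle-only control cultures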; details: S. cerevisiae CLN2oe strain, hits give high values
# Summary of the method: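 Whole-cell yeast growth assay. A strain engineered for altered cell-cycle control received compound, and inhibition relative to vehicle-treated cultures was recorded.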
# [10] = NCI Yeast Anticancer Drug Screen. Data for the cln2 rad14 strain (AID 165);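 note: 0% = growth equal to vehicle treated cultures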; details: S. cerevisiae cln2 rad14 strain, hits give high values
# Summary of the method: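 Yeast strain cln2 rad14, bearing defects in cell cycle control and DNA repair, serves as the test system; values reflect growth inhibition compared with vehicle.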
# [11] = NCI Yeast Anticancer Drug Screen. Data for the bub3 strain (AID 167); details: S. cerevisiae bub3 mutant strain, hits give high values
# Summary of the method: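 Growth of a checkpoint-deficient yeast mutant is measured after compound exposure. Values represent inhibition relative to vehicle.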
# [12] = NCI Yeast Anticancer Drug Screen. Data for the wt2 strain (AID 169);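 note: 0% = growth of vehicle-treated yeast cultures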; details: S. cerevisiae wt2 strain growth inhibition, hits give high values
# Summary of the method: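 Treated yeast vs. vehicle-treated yeast: growth inhibition determined.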
# [13] = NCI Yeast Anticancer Drug Screen. Data for the mlh1 strain (AID 171);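 note: 0% = growth of vehicle-treated control cultures of the same strain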; details: S. cerevisiae mlh1 strain growth inhibition, hits give high values
# Summary of the method: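 A yeast strain with a defined genetic lesion serves as the test organism. Cultures receive compound or vehicle, and growth is measured.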
# [14] = NCI Yeast Anticancer Drug Screen. Data for the sgs1 strain (AID 173);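 note: 0% = growth of vehicle-only control cultures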; details: S. cerevisiae sgs1 mutant, hits give high values
# Summary of the method: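 A genetically defined yeast mutant is incubated with the test compound, and its growth is compared to that of the same strain given vehicle.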
# [15] = NCI Yeast Anticancer Drug Screen. Data for the mlh1 rad18 strain (AID 175); details: S. cerevisiae mlh1 rad18 strain growth inhibition, hits give high values
# Summary of the method: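 Steps: expose repair-defective yeast to compound; measure growth; express inhibition against vehicle-treated controls.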
# [16] = NCI Yeast Anticancer Drug Screen. Data for the rad18 strain (AID 177); details: S. cerevisiae rad18 mutant growth inhibition, hits give high values
# Summary of the method: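 Measured value is growth inhibition of a yeast strain bearing a DNA repair alteration, referenced to vehicle-treated cells.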
# [17] = at 5.0 µM (retest, dose inferred, filed as 0.5)
# [18] = at 50.0 µM (retest, dose inferred, filed as 5.0)
compound,measurement,setting,value
O=C1C=CC(=Nc2ccc3c(c2)Cc2cc(NC(=O)C(F)(F)F)ccc2-3)O1,growth inhibition,[1]; at 1.2 µM,4%
same,growth inhibition,[1]; at 3.7 µM,8%
same,growth inhibition,[1]; at 11.0 µM,21%
same,growth inhibition,[1]; at 33.0 µM,33%
same,growth inhibition,[1]; at 100.0 µM,97% (active)
same,growth inhibition,[2]; at 1.2 µM,3%
same,growth inhibition,[2]; at 3.7 µM,4%
same,growth inhibition,[2]; at 11.0 µM,11%
same,growth inhibition,[2]; at 33.0 µM,20%
same,growth inhibition,[2]; at 100.0 µM,95% (active)
same,growth inhibition,[3]; at 1.2 µM,8%
same,growth inhibition,[3]; at 3.7 µM,40%
same,growth inhibition,[3]; at 11.0 µM,81% (active)
same,growth inhibition,[3]; at 33.0 µM,91% (active)
same,growth inhibition,[3]; at 100.0 µM,98% (active)
same,growth inhibition,[4]; at 1.2 µM,1%
same,growth inhibition,[4]; at 3.7 µM,5%
same,growth inhibition,[4]; at 11.0 µM,12%
same,growth inhibition,[4]; at 33.0 µM,36%
same,growth inhibition,[4]; at 100.0 µM,96% (active)
same,growth inhibition,[5]; at 1.2 µM,2%
same,growth inhibition,[5]; at 3.7 µM,7%
same,growth inhibition,[5]; [17],44%
same,growth inhibition,[5]; at 11.0 µM,20%
same,growth inhibition,[5]; at 33.0 µM,55%
same,growth inhibition,[5]; [18],96% (active)
same,growth inhibition,[5]; at 50.0 µM,82.4% (active)
same,growth inhibition,[5]; at 100.0 µM,97% (active)
same,growth inhibition,[6]; at 1.2 µM,5%
same,growth inhibition,[6]; at 3.7 µM,14%
same,growth inhibition,[6]; [17],88% (active)
same,growth inhibition,[6]; at 11.0 µM,28%
same,growth inhibition,[6]; at 33.0 µM,48%
same,growth inhibition,[6]; [18],95% (active)
same,growth inhibition,[6]; at 50.0 µM,96% (active)
same,growth inhibition,[6]; at 100.0 µM,96% (active)
same,growth inhibition,[7]; at 1.2 µM,6%
same,growth inhibition,[7]; at 3.7 µM,15%
same,growth inhibition,[7]; at 11.0 µM,32%
same,growth inhibition,[7]; at 33.0 µM,62%
same,growth inhibition,[7]; at 100.0 µM,98% (active)
same,growth inhibition,[8]; [17],51%
same,growth inhibition,[8]; [18],97% (active)
same,growth inhibition,[8]; at 50.0 µM,98.3% (active)
same,growth inhibition,[9]; at 1.2 µM,-4%
same,growth inhibition,[9]; at 3.7 µM,1%
same,growth inhibition,[9]; at 11.0 µM,10%
same,growth inhibition,[9]; at 33.0 µM,23%
same,growth inhibition,[9]; at 100.0 µM,96% (active)
same,growth inhibition,[10]; [17],7%
same,growth inhibition,[10]; [18],93% (active)
same,growth inhibition,[10]; at 50.0 µM,3.55%
same,growth inhibition,[11]; at 1.2 µM,-7%
same,growth inhibition,[11]; at 3.7 µM,-6%
same,growth inhibition,[11]; [17],25%
same,growth inhibition,[11]; at 11.0 µM,0%
same,growth inhibition,[11]; at 33.0 µM,13%
same,growth inhibition,[11]; [18],96% (active)
same,growth inhibition,[11]; at 50.0 µM,87.7% (active)
same,growth inhibition,[11]; at 100.0 µM,96% (active)
same,growth inhibition,[12]; at 1.2 µM,1%
same,growth inhibition,[12]; at 3.7 µM,3%
same,growth inhibition,[12]; at 11.0 µM,15%
same,growth inhibition,[12]; at 33.0 µM,26%
same,growth inhibition,[12]; at 100.0 µM,98% (active)
same,growth inhibition,[13]; at 1.2 µM,3%
same,growth inhibition,[13]; at 3.7 µM,9%
same,growth inhibition,[13]; at 11.0 µM,22%
same,growth inhibition,[13]; at 33.0 µM,39%
same,growth inhibition,[13]; at 100.0 µM,98% (active)
same,growth inhibition,[14]; at 1.2 µM,7%
same,growth inhibition,[14]; at 3.7 µM,15%
same,growth inhibition,[14]; at 11.0 µM,34%
same,growth inhibition,[14]; at 33.0 µM,63%
same,growth inhibition,[14]; at 100.0 µM,98% (active)
same,growth inhibition,[15]; [17],79% (active)
same,growth inhibition,[15]; [18],94% (active)
same,growth inhibition,[15]; at 50.0 µM,98.3% (active)
same,growth inhibition,[16]; at 1.2 µM,4%
same,growth inhibition,[16]; at 3.7 µM,13%
same,growth inhibition,[16]; at 11.0 µM,32%
same,growth inhibition,[16]; at 33.0 µM,57%
same,growth inhibition,[16]; at 100.0 µM,96% (active)
CCOC(=O)[C@H]1Nc2ccccc2C2c3ccccc3CC21 (stereo partly specified),growth inhibition,[1]; at 1.2 µM,-39%
same,growth inhibition,[1]; at 3.7 µM,-44%
same,growth inhibition,[1]; at 11.0 µM,-10%
same,growth inhibition,[1]; at 33.0 µM,55%
same,growth inhibition,[1]; at 100.0 µM,76% (active)
same,growth inhibition,[2]; at 1.2 µM,-9%
same,growth inhibition,[2]; at 3.7 µM,-2%
same,growth inhibition,[2]; at 11.0 µM,0%
same,growth inhibition,[2]; at 33.0 µM,26%
same,growth inhibition,[2]; at 100.0 µM,54%
same,growth inhibition,[3]; at 1.2 µM,6%
same,growth inhibition,[3]; at 3.7 µM,0%
same,growth inhibition,[3]; at 11.0 µM,14%
same,growth inhibition,[3]; at 33.0 µM,31%
same,growth inhibition,[3]; at 100.0 µM,14%
same,growth inhibition,[4]; at 1.2 µM,-4%
same,growth inhibition,[4]; at 3.7 µM,10%
same,growth inhibition,[4]; at 11.0 µM,53%
same,growth inhibition,[4]; at 33.0 µM,64%
same,growth inhibition,[4]; at 100.0 µM,65%
same,growth inhibition,[5]; at 1.2 µM,-6%
same,growth inhibition,[5]; at 3.7 µM,-9%
same,growth inhibition,[5]; [17],15%
same,growth inhibition,[5]; at 11.0 µM,-4%
same,growth inhibition,[5]; at 33.0 µM,27%
same,growth inhibition,[5]; [18],91% (active)
same,growth inhibition,[5]; at 50.0 µM,84.6% (active)
same,growth inhibition,[5]; at 100.0 µM,55%
same,growth inhibition,[6]; at 1.2 µM,-23%
same,growth inhibition,[6]; at 3.7 µM,-12%
same,growth inhibition,[6]; [17],-10%
same,growth inhibition,[6]; at 11.0 µM,21%
same,growth inhibition,[6]; at 33.0 µM,53%
same,growth inhibition,[6]; [18],20%
same,growth inhibition,[6]; at 50.0 µM,91.3% (active)
same,growth inhibition,[6]; at 100.0 µM,65%
same,growth inhibition,[7]; at 1.2 µM,-13%
same,growth inhibition,[7]; at 3.7 µM,-16%
same,growth inhibition,[7]; at 11.0 µM,1%
same,growth inhibition,[7]; at 33.0 µM,22%
same,growth inhibition,[7]; at 100.0 µM,50%
same,growth inhibition,[8]; [17],25%
same,growth inhibition,[8]; [18],83% (active)
same,growth inhibition,[8]; at 50.0 µM,91.4% (active)
same,growth inhibition,[9]; at 1.2 µM,5%
same,growth inhibition,[9]; at 3.7 µM,-1%
same,growth inhibition,[9]; at 11.0 µM,11%
same,growth inhibition,[9]; at 33.0 µM,30%
same,growth inhibition,[9]; at 100.0 µM,23%
same,growth inhibition,[10]; [17],13%
same,growth inhibition,[10]; [18],73% (active)
same,growth inhibition,[10]; at 50.0 µM,90.9% (active)
same,growth inhibition,[11]; at 1.2 µM,-4%
same,growth inhibition,[11]; at 3.7 µM,11%
same,growth inhibition,[11]; [17],-6%
same,growth inhibition,[11]; at 11.0 µM,23%
same,growth inhibition,[11]; at 33.0 µM,79% (active)
same,growth inhibition,[11]; [18],75% (active)
same,growth inhibition,[11]; at 50.0 µM,90.5% (active)
same,growth inhibition,[11]; at 100.0 µM,81% (active)
same,growth inhibition,[12]; at 1.2 µM,-31%
same,growth inhibition,[12]; at 3.7 µM,-25%
same,growth inhibition,[12]; at 11.0 µM,21%
same,growth inhibition,[12]; at 33.0 µM,44%
same,growth inhibition,[12]; at 100.0 µM,48%
same,growth inhibition,[13]; at 1.2 µM,-3%
same,growth inhibition,[13]; at 3.7 µM,28%
same,growth inhibition,[13]; at 11.0 µM,52%
same,growth inhibition,[13]; at 33.0 µM,70% (active)
same,growth inhibition,[13]; at 100.0 µM,60%
same,growth inhibition,[14]; at 1.2 µM,-6%
same,growth inhibition,[14]; at 3.7 µM,4%
same,growth inhibition,[14]; at 11.0 µM,41%
same,growth inhibition,[14]; at 33.0 µM,64%
same,growth inhibition,[14]; at 100.0 µM,72% (active)
same,growth inhibition,[15]; [17],8%
same,growth inhibition,[15]; [18],94% (active)
same,growth inhibition,[15]; at 50.0 µM,87.8% (active)
same,growth inhibition,[16]; at 1.2 µM,-31%
same,growth inhibition,[16]; at 3.7 µM,-36%
same,growth inhibition,[16]; at 11.0 µM,17%
same,growth inhibition,[16]; at 33.0 µM,64%
same,growth inhibition,[16]; at 100.0 µM,74% (active)
